Screen size: about 75,000 compounds; about 5,700 (7.6%) were called active. Roughly 7% stayed inconclusive and do not appear here. Only a selection was taken, and actives are over-represented in it overall. Values without a mark were called inactive. The call rests on the fitted dose curve; in most records, active means well fitted inhibition curve with a large enough effect; inconclusive means small, poorly fitted or top-dose-only effect; inactive means no such curve, though single readings can be large or run the other way.
molecular target: 3-hydroxyacyl-CoA dehydrogenase type-2 (Homo sapiens) (UniProt Q99714); assay: qHTS Assay for Inhibitors of HSD17B4, hydroxysteroid (17-beta) dehydrogenase 4; details: recombinant HSD17B10, NADH fluorescence kinetic; series mostly up to 57.1 µM; activity change, negative = inhibition: at the top concentration;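 further: the protocol describes HADH2 (HSD17B10) and not the HSD17B4 of the title; nearly all actives have a fitted effect of over 70% in size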
Outline: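 Activity followed as NADH fluorescence increase (ex 360, em 450 nm) every 30 seconds for 4 min, using final 90 uM beta-hydroxybutyryl CoA and 1 mM NAD+. Recombinant His-tagged enzyme, 20 nM, pH 9.0 Tris buffer, 15 min compound preincubation.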
On the % scale 0 is the no-effect control and ±100 the full control effect; potency means the concentration at half of the fitted maximal effect.

| SMILES | activity change, negative = inhibition | Potency |
| --- | --- | --- |
| CSc1ccc(Cl)c(C(=O)OCC(=O)N2CC(C)OC(C)C2)c1 (stereo not drawn) | -18.8% | – |
| CCCN(C/C=C\I)[C@@H]1CCc2cccc(O)c2C1 | -5.72% | – |
| COc1ccc(COC(=O)N/N=C2/C[C@@H](O)[C@@H](O)[C@@H]3[C@@H]4C(=O)N([C@@H](C)c5ccccc5)C(=O)[C@H]4CC[C@@H]23)cc1 | -1.08% [at 11.4 µM] | – |
| O=C(c1csnn1)N1CCC2(CCN(Cc3nccs3)CC2)CC1 | -2.61% | – |
| CCOC(=O)N1CCN(Cc2oc(CO)cc(=O)c2O)CC1 | 9.28% | – |
| COc1ccc2[nH]cc(CCNc3ncnc4ccc(-c5ccccc5CN(C)C)cc34)c2c1 | 14.2% | – |
| O=C(CSc1nnc2ccccn12)c1ccccc1 | -4.02% | – |
| COc1cc(OC)c(C(=O)NC2CCCCCC2)cc1OC | -14% | – |
| CN(C)CCSS(=O)(=O)O | 8.4% [at 11.4 µM] | – |
| O=C(Nc1ncc2c(n1)CC(c1ccco1)CC2=O)c1ccc(Cl)cc1 (stereo not drawn) | -13.7% | – |
| CCOc1ccc2nc(SC(CC)C(=O)Nc3cc(C)on3)sc2c1 (stereo not drawn) | 10.9% | – |
| Cn1c(=O)n(C)c(=O)n(CC(=O)N2CCCCC2)c1=O | 6.19% | – |
| O=C(c1ccco1)N1CCN(c2cccc(Cl)c2)CC1 | -3.52% | – |
| Nc1cc(=O)nc(SCc2ccccc2)n1Cc1ccco1 | -1.73% | – |
| CC(=O)N1CCN(CCN=CC2=C(O)CC(C)(C)CC2=O)CC1 | 0.82% | – |
| COc1ccc(Cl)cc1NC(=O)c1oc(C)nc1C | -17.1% | – |
| Cc1cc(C(=O)COC(=O)CCCN2C(=O)c3ccccc3C2=O)c(C)n1C | -0.506% | – |
| Cc1cc(C)cc(OCc2nnc(SCC(=O)Nc3ccccc3)o2)c1 | 8.07% | – |
| CN(C)c1ncc2nc(-c3ccc(F)cc3)c(=O)n(Cc3ccc(F)cc3)c2n1 | – | 3.98 µM (active) |
| CC(=O)OCC(=O)[C@@]1(O)CCC2C3CCC4=CC(=O)CC[C@]4(C)C3C(=O)C[C@]21C (stereo partly drawn) | -6.18% | – |
| COc1cc(-c2nnc(Cn3cc(C(F)(F)F)ccc3=O)o2)cc(OC)c1OC | -1.71% | – |
| CN(C)CCCn1c(N)c(C#N)c2nc(C#N)c(C#N)nc21 | – | 25.1 µM (active) |
| O=c1c(-c2ccccc2)coc2c(CN3CCOCC3)c(O)ccc12 | – | 31.6 µM (active) |

| SMILES | activity change, negative = inhibition | Potency |
| --- | --- | --- |
| CCOc1cccc(=O)c2c(C)n(CC3CCCO3)c(C)c12 (stereo not drawn) | -1.23% | – |
| CCn1c(NCCc2ccc(OC)c(OC)c2)nc2c1c(=O)n(C)c(=O)n2C | 7.02% | – |
| Cn1cc(-c2nc3cnc(N4CCNCC4)nc3n(CCC#N)c2=O)c2ccccc21 | -6.12% | – |
| COCCNc1nc(-n2nc(C)cc2C)nc2sc3c(c12)CCCC3 | – | 25.1 µM (active) |
| O=C1NC(c2cc3c(cc2Cl)OCO3)Oc2ccccc21 (stereo not drawn) | – | 31.6 µM (active) |
| CCCC(=O)Nc1cccc(-c2cn3ccsc3n2)c1 | 11.3% | – |
| O=c1[nH]c(-c2ccccc2)c(-c2ccccc2)[nH]1 | – | 31.6 µM (active) |
| CC1(C)OC(C(O)(c2ccccc2)c2ccccc2)C(C(O)(c2ccccc2)c2ccccc2)O1 (stereo not drawn) | 1.95% [at 11.4 µM] | – |
| OC(CCl)CCl | -2.49% | – |
| COc1ccc(N)c(OC)c1 | 3.29% | – |
| CC1=C(C(=O)Nc2ccc(Cl)cc2)C(c2ccco2)NC(=O)N1 (stereo not drawn) | -1.26% | – |
| CCCN(CCC)CCNC(=O)c1cc2c(C)nc3ccccc3c2o1 | -25.7% | – |
| Cc1c(O)c(Br)c(C)c(O)c1Br (tested in a mixture with another compound) | – | 0.794 µM (active) |
| O=C(c1ccc2c(c1)OCCO2)C1CCN(S(=O)(=O)c2cccc(F)c2)CC1 | 17.6% | – |
| Cc1ccc(S(=O)(=O)N2CCC(C(=O)N[C@@H](C)C(=O)NCc3ccccc3)CC2)cc1 | – | inactive |
| Cc1ccc(F)cc1NC(=O)c1cccc(N(C)C)c1 | 0.0915% | – |
| CN(CCCNC(=O)CN1C(=O)CC(C)(C)S(=O)(=O)c2ccccc21)C1CCCCC1 | 7.28% | – |
| O=C(NCc1cn2ccsc2n1)Nc1ccc(Cl)cc1 | 10.3% | – |
| C=CCn1c(C(C)NC(=O)CC)nc2ccccc21 (stereo not drawn) | -4.61% | – |
| CCCCN(CC)C(=O)CN(C)S(=O)(=O)c1cccc2nsnc12 | 4.56% | – |
| c1ccc(CSc2nnc(-c3ccco3)c(-c3ccco3)n2)cc1 | – | 10 µM (active) |
| CC(=O)Nn1cc2c(=O)n(C)c(=O)n(C)c2c1 | 5.62% | – |
| COC(=O)[C@@H]1C[C@@]2(O)[C@H](O)[C@H](O)[C@H](O)C[C@H]2N1Cc1ccc(C(C)(C)C)cc1 | 3.75% | – |

| SMILES | activity change, negative = inhibition | Potency |
| --- | --- | --- |
| Nc1nc2c(nc(Cl)n2C2OC(CO)C(O)C2O)c(=O)[nH]1 (stereo not drawn) | 2.31% | – |
| CC1CCCCN1CCCNC(=O)c1ccc(-n2c(=O)c(=O)[nH]c3ccccc32)cc1 (stereo not drawn) | – | inactive |
| COc1ccc(C2C(C(=O)Nc3ccccc3OC)=C(C)Nc3nnnn32)c(OC)c1 (stereo not drawn) | 3.75% | – |
| O=c1[nH]nc(Cc2ccccn2)c2ccccc12 | 4.64% | – |
| CC1(C)OC2CC3C4CCC5=CC(=O)CCC5(C)C4(F)C(O)CC3(C)[C@]2(C(=O)CCl)O1 (stereo partly drawn) | -11.4% | – |
| CC(=O)Nc1ccc(-c2cn3cccnc3n2)cc1 | – | 10 µM (active) |
| CC(Cc1ccccc1)C(=O)N(C)Cc1ccccc1 (stereo not drawn) | -7.16% | – |
| CC1CCN(c2nc3c(c(=O)[nH]c(=O)n3C)n2CCCc2ccccc2)CC1 | 8.8% | – |
| O=C(C1CCN(CC2CCCCC2)CC1)N1CCCC1 | 3.46% | – |
| CCOC(=O)c1nc(-c2ccc3c(c2)OCO3)[nH]c1C | – | 20 µM (active) |
| O=C(c1ccco1)N1CCN=C1SCc1cccc(Cl)c1 | 9.16% | – |
| COc1ccc2[nH]cc(CCNc3ncnc4ccc(-c5ccc(C(=O)N(C)C)cc5)cc34)c2c1 | 5.12% | – |
| CC1(C)C(=O)C2(CCCCC2)C(=O)OC1c1cccs1 (stereo not drawn) | 3.06% | – |
| COC(=O)[C@@H]1CC[C@H](C)[C@@H](c2ccc(C)cc2)N1C(=O)c1ccc(/C=N\OC[C@@H](O)COCc2ccco2)cc1 | -1.91% [at 11.4 µM] | – |
| CC1(C)C=CC(=O)[C@]2(C)C1CC(=O)[C@]1(C)C2CC[C@@]2(C)C(c3ccoc3)OC(=O)C3OC321 (stereo partly drawn) | 0.345% | – |
| c1ccc(-c2cc(-c3nnc4sc(-c5ccccn5)nn34)[nH]n2)cc1 | – | 31.6 µM (active) |
| COc1ccc(Cn2cccc(NC(=O)Nc3ccc(C#N)cc3)c2=O)cc1 | – | 15.8 µM (active) |
| CCn1c(=N)c(C(=O)NCCCOC)cc2c(=O)n3cccc(C)c3nc21 | – | 31.6 µM (active) |
| O=C(NCc1ccco1)c1nc2ncccn2n1 | 5.09% | – |
| c1ccc(-c2noc(-c3cccs3)n2)nc1 | -5.02% | – |
| C=CCOC(=O)c1ccccc1C(=O)OCC=C | 1.8% | – |
| CCOc1ccc2nc(NC(=O)CSc3nc4c(c(=O)n(C)c(=O)n4C)n3CC)sc2c1 | -2.72% | – |

Source: PubChem BioAssay AID893 (National Center for Advancing Translational Sciences (NCATS), 2007)
